Experimental findings from PubChem BioAssay AID492998 (Southern Research Specialized Biocontainment Screening …, 2010) are described below.

Screen size: about 2,300 compounds; about 550 (24%) were called active. The rule behind the calls is not given here. The list is a sample of the results. Entries with a potency or affinity are not part of this list.

A short description of the experiment: Vero E6 cell cytotoxicity, dose response, cytotoxicity control for non-replicating M. tuberculosis project, secondary assay (AID 492998). As to conditions: series mostly up to 20 µM.
For the molecule `O=C(OCc1nnc(-c2ccccc2)o1)c1ccc(Br)o1`, the result was inactive. In the case of `Nn1c(SCCOc2ccc(Cl)cc2)nnc1-c1cccnc1`, the outcome was inactive. As for `COc1ccc(C(=O)COC(=O)c2ccc([N+](=O)[O-])s2)cc1OC`, the entry is “inactive”. Consider `COc1cc(C=O)ccc1OCCOCCOc1ccc(Cl)cc1`, for which the call was inactive. Consider `COC(=O)CCc1nc2c(C#N)c(-c3ccc(Cl)cc3)ccn2n1`, for which the molecule was called inactive. As to `O=C(Nc1ccc(Br)cc1)c1cc([N+](=O)[O-])cc([N+](=O)[O-])c1`, the result was inactive. Turning to `O=C(NCC1CCCCC1)c1ccco1`, the molecule was classed as inactive. With `Oc1ccccc1-c1nnc(COc2ccccc2)o1` the entry was “inactive”. On to `Cc1ccc(CCC(=O)Nc2ccc(C)c(C)c2)o1`, for which the call was inactive. As for `CC12CN3CC(C)(CN(C1)C3c1ccc([N+](=O)[O-])o1)C2` (centres undefined), the entry is “inactive”; as for `CC1CC(C)CN(C(=O)COC(=O)c2ccc([N+](=O)[O-])o2)C1` (centres undefined), “inactive”; as for `O=[N+]([O-])c1ccc(CN2CCN(c3ccc(Cl)cc3)CC2)o1`, “inactive”.

Regarding `Cc1cccc(NCCC(=O)c2ccc([N+](=O)[O-])cc2)c1C`, the molecule was classed as inactive. Take `COc1ccc(NC(=O)c2ccc(-c3ccc([N+](=O)[O-])cc3)o2)cc1OC`: the call was inactive. On to `Cc1cccc(NC(=O)c2n[nH]c([N+](=O)[O-])c2Br)c1C`, for which the molecule was classed as inactive. With `Cc1cccc(CSc2nnc(-c3ccco3)o2)c1` the entry was “inactive”. Consider `CC(C)(C)c1ccc(OCCCC(=O)NC2=NCCS2)cc1`, for which the call was inactive.

Consider `Cc1ccc(NC(=O)COc2ccccc2)cc1Cl`, for which the molecule was called inactive. As for `O=C(NCCC1=CCCCC1)c1coc(=O)c(Br)c1`, the entry is “inactive”; as for `O=C(COC(=O)c1ccc(Br)o1)Nc1ncc([N+](=O)[O-])s1`, “inactive”; as for `COC(=O)c1ccc(COC(=O)CCS(=O)(=O)c2ccc(C)cc2)cc1`, “inactive”. With `CCOC(=O)CC(=O)Nc1ccc(C(=O)OCC)cc1` the entry was “inactive”. In the case of `C=CCc1ccc2oc(C(=O)OCC)cc(=O)c2c1O`, the molecule was called inactive. `CCNC(=O)NC(=O)C(C)OC(=O)CCCSc1nc2ccccc2s1` (centres undefined): the molecule was classed as inactive. In the case of `Cc1cccc(C)c1NC(=O)COC(=O)CCc1c[nH]c2ccccc12`, the molecule was called inactive. As for `O=S1(=O)N=C(N/N=C/C=C/c2ccccc2)c2ccccc21`, the entry is “inactive”. On to `Cc1ccc(NC(=O)c2noc(C(C)C)c2[N+](=O)[O-])cc1`, for which the call was inactive. In the case of `Cc1[nH]c2ccccc2c1C(=O)C(C)OC(=O)c1ccc([N+](=O)[O-])o1` (centres undefined), the molecule was classed as inactive. Take `Cc1cc(C)c(C(=O)COC(=O)c2ccc([N+](=O)[O-])o2)cc1C`: the result was inactive. With `COCCn1c(C)cc(C(=O)COC(=O)c2ccc([N+](=O)[O-])o2)c1C`, the outcome was inactive.

With `O=C(Nc1ccc([N+](=O)[O-])cc1)c1ccc(Cn2cc([N+](=O)[O-])cn2)cc1`, the result was inactive. With `Cc1cc(C(=O)N/N=C/c2ccc([N+](=O)[O-])o2)c(C)o1`, the call was inactive. As to `O=C(Nc1ccccc1F)c1ccc(CSc2ccccc2)o1`, the molecule was called inactive. As to `CCCCC1CCC(C(=O)Nc2ccc(S(=O)(=O)Nc3nccs3)cc2)CC1` (centres undefined), the outcome was inactive. As for `CCCOC(=O)c1ccc(NC(=O)c2ccccc2OC)cc1`, the entry is “inactive”. As for `CCOC(=O)C1CCN(Cc2ccc(-c3ccccc3)cc2)CC1`, the outcome was inactive.

On to `OC(C#CCN1CCOCC1)c1cccs1` (centres undefined), for which the result was inactive. Consider `C=CCNc1nnc(Sc2ncccc2[N+](=O)[O-])s1`, for which the outcome was inactive. As for `S=C1CN=C(c2ccccc2)c2cc(Cl)ccc2N1`, the result was inactive. As for `CC(C)Oc1ccc(C(=O)CCN2CCCCC2)cc1`, the result was inactive. `Cc1ccc(CCC(=O)Nc2cc(Cl)ccc2Cl)o1`: the outcome was inactive. As to `CCOc1ccc(CC(=O)N2N=C(C)CC2(O)C(F)(F)F)cc1` (centres undefined), the molecule was called inactive. As to `Cc1ccc(OCC(=O)N/N=C/c2ccc([N+](=O)[O-])o2)cc1`, the outcome was inactive. With `O=C(c1ccc([N+](=O)[O-])o1)N1CCN(Cc2ccccc2)CC1`, the outcome was inactive. In the case of `CCn1nnc(NC(=O)c2ccc(-c3ccc(Cl)cc3)o2)n1`, the molecule was called inactive.

Take `CCn1nnc(NC(=O)COc2ccc(C3CCCCC3)cc2)n1`: the outcome was inactive. Take `O=C(NCc1ccc(F)cc1)c1ccc(Br)o1`: the molecule was called inactive. In the case of `O=C(NCCC1=CCCCC1)c1ccc(F)cc1`, the call was inactive. Turning to `O=C(CCC1CCCC1)Nc1ccc(Br)cn1`, the result was inactive. With `O=C(c1cc(F)ccc1F)C1CCCN(Cc2ccc3nonc3c2)C1` (centres undefined) the entry was “inactive”; with `CC(C)Cn1c(N)c(C(=O)COC(=O)c2cnc(Cl)c(Cl)c2)c(=O)n(C)c1=O`, “inactive”; with `COc1cc(N=c2ssnc2Cl)cc(OC)c1`, “inactive”. Regarding `CCOC(=O)COc1ccc2c(=O)cc(-c3ccccc3)oc2c1`, the molecule was called inactive. For `COC(=O)C(C)Oc1ccc2cc(-c3ccccc3)c(=O)oc2c1` (centres undefined), the molecule was called inactive. As to `Cc1ccccc1OCC(=O)OCC(=O)c1ccc[nH]1`, the result was inactive.

On to `Fc1ccc(-c2nnc(-c3ccc(F)cc3)o2)cc1`, for which the molecule was called inactive. Turning to `COc1cccc(OCc2nnc(-c3cccs3)o2)c1`, the outcome was inactive. As for `Fc1ccc(-c2nnc(CSc3nnc(-c4cccs4)o3)o2)cc1`, the entry is “inactive”; as for `Cc1ccc(-c2nnc(-c3cccs3)o2)cc1`, “inactive”; as for `Cc1cc(C(=O)N/N=C/c2ccc(OC(=O)c3ccccc3Br)cc2)n[nH]1`, “inactive”.

With `Oc1oc(-c2ccco2)nc1C=Nc1cccc(Cl)c1`, the result was inactive. With `CCc1cc(C(c2ccncc2)N2CCN(C)CC2)c(NC(=O)c2ccccc2)s1` (centres undefined) the entry was “inactive”; with `CCOC(=O)C1(CC2CCCCO2)CCN(Cc2nccn2-c2ccc(OC)cc2)CC1` (centres undefined), “inactive”. For the molecule `COC12C(COC(N)=O)C3=C(C(=O)C(C)=C(N)C3=O)N1CC1C2N1C` (centres undefined), the call was inactive.

On to `c1ccc(C2=Nc3ccccc3OC2)cc1`, for which the molecule was called inactive. Consider `Cc1cc2nc(/N=C(\N)NC(=O)C(C)C)nc(C)c2cc1C`, for which the result was inactive. Take `Cc1ccc2nc(CCc3nc4ccc(C)cc4[nH]3)[nH]c2c1`: the result was inactive. Take `CC(C)OC(=O)CCCCCN1C(=O)CSC1=S`: the result was inactive.

On to `O=C(Nc1ccccn1)c1ccc(C(=O)c2ccccc2)cc1`, for which the outcome was inactive. As to `CCCCNC(=O)COC(=O)c1cc(Br)ccc1Cl`, the molecule was classed as inactive.

Regarding `Cc1[nH]n2c(=O)c3c(nc2c1-c1ccccc1)CCCC3`, the call was inactive.

In the case of `CCOC(=O)COc1ccc2c(c1)C(=O)CC1(CCCCC1)O2`, the call was inactive. Regarding `O=C(COc1ccc(Cl)cc1)Nc1ccccc1Cl`, the call was inactive.

Turning to `CC1=NN(C(=O)COc2ccccc2C)C(O)(c2ccc(Cl)cc2)C1` (centres undefined), the molecule was called inactive. With `Cc1cc(Cl)ccc1NNC(=O)c1c(C)noc1C`, the call was inactive. As for `O=C(Oc1cccc2cccnc12)c1cccc([N+](=O)[O-])c1`, the entry is “inactive”; as for `Cc1ccc(CSCCNC(=O)c2cccc([N+](=O)[O-])c2)cc1`, “inactive”. Consider `O=C(N/N=C/c1ccccn1)c1cccc([N+](=O)[O-])c1`, for which the molecule was called inactive. As for `COc1ccc(C(=O)NN/C(C)=C/C(=O)c2ccccc2)cc1`, the entry is “inactive”. Consider `O=C(N/N=C/C=C/c1cccc([N+](=O)[O-])c1)c1ccncc1`, for which the molecule was called inactive. For `COc1cccc(OCCNC(=O)c2cc([N+](=O)[O-])cc([N+](=O)[O-])c2)c1`, the outcome was inactive.

As to `O=C(c1ccco1)N1CCN(c2ccc(F)cc2)CC1`, the molecule was called inactive. Regarding `CCOC(=O)C(=O)Cc1nc2ccccc2s1`, the molecule was called inactive. As for `C=C1CCC[C@]2(C)C[C@H]3OC(=O)C(CNC(C)CCCC(C)C)[C@H]3CC12` (some centres undefined), the entry is “inactive”.

In the case of `COc1ccc([C@@]2(O)c3c(ccc(CC=C(C)C)c3O)NC(=O)[C@@H]2OC)cc1`, the result was inactive. Turning to `COc1ccccc1C(c1nnnn1Cc1ccccc1)N1CCC(C(N)=O)CC1` (centres undefined), the call was inactive. Regarding `Cc1ccc(-c2nnc(SCC#CCOC(=O)c3ccco3)o2)cc1`, the result was inactive. Turning to `O=C(Cc1ccc(F)cc1)Nc1ccc(Cl)cn1`, the call was inactive. For `O=C1N(c2ccc3c(c2)OCCO3)C(c2ccccc2)C1(F)F` (centres undefined), the call was inactive. On to `CCCCNC(=O)Cc1ccc(C)cc1`, for which the call was inactive. `O=C(N/N=C\c1ccc([N+](=O)[O-])o1)C1COc2ccccc2O1` (centres undefined): the outcome was inactive. Consider `O=C(Nc1cccc(Cl)c1)C1COc2ccccc2O1` (centres undefined), for which the result was inactive. With `CC(C)NC(=O)C1COc2ccccc2O1` (centres undefined) the entry was “inactive”; with `Cn1cccc1/C=N\NC(=O)C1COc2ccccc2O1` (centres undefined), “inactive”. As to `O=C(Nc1ccc([N+](=O)[O-])cc1)C1COc2ccccc2O1` (centres undefined), the molecule was classed as inactive.

`CC(C)(C)c1ccc2c(c1)OC(C(=O)N/N=C\c1ccccn1)CO2` (centres undefined): the molecule was called inactive. On to `Clc1ccc(CN2C3=NCCCN3c3ccccc32)cc1`, for which the result was inactive. As for `C#CCOc1coc(COC(=O)c2ccccc2)cc1=O`, the result was inactive. `Cc1ccc(C(C)NC(=O)c2cc3ccccc3oc2=O)cc1C` (centres undefined): the molecule was called inactive.

As to `COC(=O)C1=C(C)N(Cc2ccccc2)C(=NCc2ccccc2)N[C@H]1c1cccc(F)c1`, the outcome was inactive. As for `CC(OC(=O)c1ccc2c(=O)n3c(nc2c1)CCCCC3)C(=O)Nc1ccc(Cl)cn1` (centres undefined), the molecule was classed as inactive. `CCOC(=O)Cn1cc(C#N)c2ccccc21`: the molecule was classed as inactive. Take `O=C(NCc1nnc(SC/C=C/c2ccccc2)o1)c1ccco1`: the result was inactive. With `CCCC(C)C(=O)Nc1ccc(Cl)cn1` (centres undefined) the entry was “inactive”; with `CC(C)(C)OC(=O)NCCc1nnc(S(=O)(=O)Cc2ccc(Cl)cc2Cl)o1`, “inactive”.

Regarding `Nc1nc2ccccc2n1CCOc1ccc(Br)cc1`, the molecule was classed as inactive. With `O=C(Nc1nc2ccccc2n1CCN1CCCC1)C1CCCCC1`, the molecule was called inactive. With `Cn1c(CNc2ccccc2O)nc2ccccc21` the entry was “inactive”; with `CCOC(=O)c1csc(COc2ccccc2Cl)n1`, “inactive”.

Regarding `O=C(Nc1ccc(-c2nc3ccccc3c(=O)o2)cc1)c1ccco1`, the call was inactive.

On to `Nc1nc2ccccc2n1CCOc1ccccc1Cl`, for which the molecule was called inactive. Consider `O=C(COC(=O)c1cccs1)NCCC1=CCCCC1`, for which the result was inactive. As for `O=C(OCC(=O)N1CCc2ccccc21)c1ccc([N+](=O)[O-])cc1`, the result was inactive.

For the molecule `CN(C)CCN1C(=O)c2oc3ccccc3c(=O)c2C1c1cccc(Br)c1` (centres undefined), the call was inactive.

Consider `COC(=O)COc1cccc(NC(=O)COc2ccccc2)c1`, for which the call was inactive.

In the case of `COc1ccc(OC(=O)c2cc3ccccc3o2)cc1`, the result was inactive. As to `CC(=O)c1ccc(OCC(=O)Nc2ccc3c(c2)CCC3)cc1`, the result was inactive. In the case of `CC(=O)c1ccc(NC(=O)CCc2ccc(C)o2)cc1`, the result was inactive.

In the case of `CC1=NN(C(=O)c2ccccc2F)C(O)(c2ccc(Cl)cc2)C1` (centres undefined), the molecule was called inactive.
